Test results: PubChem BioAssay (NCATS)
Results filed as inconclusive are left out. Entries that show only a call come without a potency. Calls of active or inactive are those of the source. Calls follow the shape of the full dose curve. Residues, ends and D or L forms follow the SMILES beside them. *: point of attachment. Cbz = O=C(OCc1ccccc1)*

target: Atrial natriuretic peptide receptor 2 (Homo sapiens) (UniProt P20594); assay: Natriuretic polypeptide receptor (hNpr2) antagonism - Pilot subtype selectivity assay (AID 1347050); details: NPR2-expressing cells, cGMP antagonist-mode read-out; series mostly up to 38.3 µM
Sequence (P20594 whole entry, looked up): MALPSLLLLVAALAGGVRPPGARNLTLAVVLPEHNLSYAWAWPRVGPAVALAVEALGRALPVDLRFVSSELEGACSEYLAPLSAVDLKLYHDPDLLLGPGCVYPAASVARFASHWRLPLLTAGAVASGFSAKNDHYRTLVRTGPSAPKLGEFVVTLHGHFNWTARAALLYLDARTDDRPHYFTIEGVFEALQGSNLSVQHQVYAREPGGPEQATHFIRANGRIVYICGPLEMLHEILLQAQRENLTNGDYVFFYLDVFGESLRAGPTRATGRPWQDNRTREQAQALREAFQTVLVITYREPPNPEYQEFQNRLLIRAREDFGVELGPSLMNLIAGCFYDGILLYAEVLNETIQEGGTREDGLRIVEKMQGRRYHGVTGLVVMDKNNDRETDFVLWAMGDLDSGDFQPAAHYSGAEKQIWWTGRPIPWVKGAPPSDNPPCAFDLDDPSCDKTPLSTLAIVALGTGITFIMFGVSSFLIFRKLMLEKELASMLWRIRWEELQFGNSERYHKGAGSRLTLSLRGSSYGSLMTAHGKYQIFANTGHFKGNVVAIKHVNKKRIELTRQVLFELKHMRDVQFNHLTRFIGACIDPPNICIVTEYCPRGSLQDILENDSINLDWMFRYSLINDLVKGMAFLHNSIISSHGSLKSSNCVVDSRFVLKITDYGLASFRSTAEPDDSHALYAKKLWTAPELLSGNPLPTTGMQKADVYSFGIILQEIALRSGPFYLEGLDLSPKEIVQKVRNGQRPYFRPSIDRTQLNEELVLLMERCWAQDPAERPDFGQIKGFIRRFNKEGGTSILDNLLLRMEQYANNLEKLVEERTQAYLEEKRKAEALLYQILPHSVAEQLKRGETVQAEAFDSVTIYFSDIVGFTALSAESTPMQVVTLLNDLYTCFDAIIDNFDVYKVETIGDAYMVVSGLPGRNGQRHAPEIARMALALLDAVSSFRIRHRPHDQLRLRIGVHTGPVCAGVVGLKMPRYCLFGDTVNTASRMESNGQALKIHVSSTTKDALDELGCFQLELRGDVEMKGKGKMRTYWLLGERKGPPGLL
Method: F. Fan, B. F. Binkowski, B. L. Butler, P. F. Stecha, M. K. Lewis, K. V. Wood, Novel genetically encoded biosensors using firefly luciferase. ACS Chem Biol 3, 346-351 (2008).
PROTOCOL TABLE (as described by Inglese J, Shamu CE and Guy RK. 2007)
SEQUENCE No. (e.g., 1, 2, 3, etc.); […] (e.g., Cells, Incubation, Reagent, etc.); VALUE and DESCRIPTION.
1. Cells. Seed 1500 HEK293 cGMP-sensor cells expressing hNpr2 per well in 4uL into Greiner 1536-well white/solid bottom high base, TC plates.
2. Incubation. Incubate plated cells at 37C in 5% CO2, 95% RH overnight.
3. Reagent. Add 1uL per well GloSensor reagent from Promega (2% final concentration) or CO2 independent media vehicle control to respective columns of Greiner 1536-well plates.
4. Incubation. Incubate plated cells at ambient temperature for 2 h., protect from light.
5. Compounds. Library compounds and DMSO vehicle control added at 23nL per well, transferred by Pin Tool.
6. Incubation. Incubate plated cells for 30 min. at ambient temperature, protect from light.
7. Detector. GloSensor baseline pre-read luminescence measured using CCD-based camera (Viewlux).
8. Compound. Add 1uL of hNppC peptide to 1 nM final concentration to stimulate hNpr2 or CO2 independent media as vehicle control.
9. Incubation. Incubate treated cells at ambient temperature for 20 min., protect from light.
10. Detector. GloSensor post-hNppC luminescence measured using CCD-based camera (Viewlux).
NOTES (numbers refer to Sequence numbers above)
1. HEK293 cells expressing hNpr2 and GIP/pGS-40F were grown to 85-95% confluence (48-72 h) in T175 culture flasks (CO2 independent media supplemented with 10% FBS, 1% Pen/Strep antibiotics, and 1 ug/mL puromycin). Trypsinize and harvest cells from T175 culture flasks and filter through 40 um cell strainer. Cells counted with Invitrogen Countess (30,000,000 - 50,000,000 cells/flask). Cells diluted to a final concentration of 375 cells/uL in CO2 independent media and a Millipore multidrop used to dispense 1500 cells per well (4uL/well) into 9 x1536-well Greiner White/Solid bottom, high base tissue-culture treated (TC) plates and one Aurora 1536-well Black/Clear bottom, low base, TC plate (for visual inspection of cell health throughout the duration of the assay).
2. Cells incubated for 24 h. at 37C in 95% RH incubator with metal lid having gas-exchange holes.
3. Prepare GloSensor Reagent (Promega): Reconstitute GloSensor luciferase substrate by adding 8.2mL Hepes buffer to 250mg substrate, mix well, protect from light and stored at -80C. Prepare a fresh 12% GloSensor solution in CO2 independent supplemented plating media (see above). Mix well and store at ambient temperature, protected from light. 1uL 12% GloSensor Luciferase Reagent added (2% final concentration) to respective columns of 9 x 1536-well Greiner plate with BioRaptr, 1uL CO2 independent plating media added to respective columns as vehicle control with BioRaptr.
4. Cells incubated for 2 h. at ambient temperature, protected from light with metal lid having gas-exchange holes.
5. 23nL of LOPAC1280 library compounds (7 plates) or DMSO vehicle control transferred to 9 Greiner white/solid bottom high base, TC plates in 7 interplate 1:5 titrations (see Yasgar, A. et al. 2008) with Pintool. Two of the 9 plates are DMSO-only in compound field at beginning and end of compound library-treated plates.
6. Cells incubated for 30-50 min. at ambient temperature protected from light with metal lid having gas-exchange holes.
7. Read cellular baseline GloSensor luminescence in presence of test library compounds on the ViewLux [Exposure = 10 s.; Gain = High; Speed = Slow; and Binning = 2X.]
8. hNppC peptide agonist solution prepared at 1 mM (in H2O) stock concentration. From this a working dilution was prepared at 6 nM in CO2 Independent media. […]
Potency is read from the fitted curve at half-maximal effect.

SMILES | Potency
C[C@@H](NCCc1ccc(O)cc1)[C@@H](O)c1ccc(O)cc1 | inactive
C[C@@]1(C2CCCC2)Cc2cc(OCC(=O)O)c(Cl)c(Cl)c2C1=O | inactive
O=C(O)Cc1ccc(O)c(O)c1 | inactive
O=S(=O)(c1cccc2c(Cl)cccc12)N1CCCNCC1 | inactive
CCCn1c(=O)c2[nH]c(C3CCCC3)nc2n(CCC)c1=O | inactive
NC/C=C\C(=O)O | inactive
CC1=C(/C=C/C(C)=C/C=C/C(C)=C\C(=O)O)C(C)(C)CCC1 | inactive
COc1ccc(-c2cc3ncc(C)n3c(Nc3ncccc3C(N)=O)n2)cc1OC | inactive
CC(C)[C@H](NC(=O)OCc1ccccc1)C(=O)N[C@H](C=O)Cc1ccccc1 (Cbz-Val-Phe-aldehyde) | inactive
COc1ccc(CCN(C)CCc2ccc(OC)c(OC)c2)cc1OC | inactive
COc1ccccc1N1CCN(CCCNc2c(C)c(=O)n(C)c(=O)n2C)CC1 | inactive
CCCCOc1cc(CC2CNC(=O)N2)ccc1OC (stereo not given) | inactive
NCCC1CCCC(CCN)N1 (stereo not given) | inactive
O=C(O)[C@H]1NCCC[C@H]1C(=O)O | inactive
COC(=O)C(N)Cc1ccc(Cl)cc1 (stereo not given) | inactive
NCCCCN=C(N)N | inactive
CCCCCCN(CCCCCC)C(=O)Cc1c(-c2ccc(F)cc2)[nH]c2ccccc12 | inactive
N[C@H](C(=O)O)[C@H]1C[C@@H]1C(=O)O | inactive
NC1CCN(O)C1=O (stereo not given) | inactive
CC(=O)NCCc1c[nH]c2ccc(O)cc12 | inactive

SMILES | Potency
O=C(O)c1cccnc1C(=O)O | inactive
O=c1cc(-c2ccccc2F)[nH]c2cc3c(cc12)OCO3 | inactive
C=CCNc1ncnc2ccc(Br)cc12 | inactive
Cc1nc2n(c(=O)c1CCN1CCC(c3noc4cc(F)ccc34)CC1)CCCC2O (stereo not given) | inactive
NCCNS(=O)(=O)c1cccc2c(Cl)cccc12 | inactive
CCN(c1nc(N)c(C(=O)N=C(N)N)nc1Cl)C(C)C | inactive
O=C(O)CCC/C=C\C[C@@H]1[C@@H](/C=C/[C@H](O)C2Cc3ccccc3C2)[C@@H](F)C[C@@H]1O | inactive
N[C@@H](CS(=O)O)C(=O)O | inactive
NC(=O)CC[C@H](N)C(=O)O | inactive
N=C(N)c1ccccc1 | inactive
COc1ccc(C(=O)NCc2cccnc2)cc1C(=O)NCc1cccnc1 | inactive
CC(C)NCC(O)COc1ccc(CC(N)=O)cc1 (stereo not given) | inactive
Nc1nc2[nH]c(=O)cnc2c(=O)[nH]1 | inactive
CN1CCC2(CCN3CCc4c(oc5ccccc45)C3C2)N(C)C1=O (stereo not given) | inactive
O=C1C2C=CC=CC2=NC(=S)N1CCN1CCC(=C(c2ccc(F)cc2)c2ccc(F)cc2)CC1 (stereo not given) | inactive
NCCS(=O)O | inactive
CC(C)[C@@H]1CC[C@@H](C)C[C@@H]1P(=O)(c1ccccc1)c1ccccc1 | inactive
CCCCCCCCCCCCCCCCCCOC[C@H](COP(=O)([O-])OCC[N+](C)(C)C)OC | 8.26 µM (active)
CCCC[C@@]1(C2CCCC2)Cc2cc(OCC(=O)O)c(Cl)c(Cl)c2C1=O | inactive
Cc1cc2c(cc1Cl)N(C(=O)Nc1ccnc3ccccc13)CC2 | inactive
